Screening data deposited in PubChem BioAssay by The Scripps Research Institute Molecular Screening Center.
PAFAH1B2 FP inh = PAFAH1B2 (human) inhibition; recombinant PAFAH1B2, FP-rhodamine activity probe, fluorescence polarization; inhibition, % at 3.39 µM; actives 1.2% (n = 340,000);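 active = inhibition above the mean of all tested compounds plus 3 SD, cut at about 24% in these data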
Target sequence (P68402 whole entry, looked up): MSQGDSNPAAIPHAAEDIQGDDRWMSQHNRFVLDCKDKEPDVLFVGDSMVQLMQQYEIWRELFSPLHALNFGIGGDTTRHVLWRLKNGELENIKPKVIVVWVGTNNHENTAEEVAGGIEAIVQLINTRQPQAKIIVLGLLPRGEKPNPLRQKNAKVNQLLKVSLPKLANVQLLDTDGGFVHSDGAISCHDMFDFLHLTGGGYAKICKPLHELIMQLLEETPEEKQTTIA
PAFAH1B3 FP inh = PAFAH1B3 (human) inhibition | Q15102 | recombinant PAFAH1B3, FP-rhodamine probe, fluorescence polarization | inhibition, % at 3.39 µM | actives 0.28% (n = 340,000) | AID 492972;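 active = inhibition above the screen-wide average of all tested compounds plus 3 SD, cut at about 25% in these data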
Target sequence (Q15102 whole entry, looked up): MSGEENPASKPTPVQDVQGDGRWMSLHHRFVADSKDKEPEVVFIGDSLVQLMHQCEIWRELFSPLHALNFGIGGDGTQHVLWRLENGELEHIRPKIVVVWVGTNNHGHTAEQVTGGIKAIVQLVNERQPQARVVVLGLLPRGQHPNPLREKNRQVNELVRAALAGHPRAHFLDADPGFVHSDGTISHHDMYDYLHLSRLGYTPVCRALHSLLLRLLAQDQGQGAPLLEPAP
EBNA-1 inhibitor = blocks EBNA-1 binding to DNA; EBNA-1 DNA binding, fluorescence polarization; inhibition, % at 14.8 µM; actives 0.34% (n = 300,000); AID 1950; in the data active = inhibition above about 28%
ZTA DNA inh = counter-screen for EBNA-1 inhibitors: inhibitors of Epstein-Barr virus ZTA; P03206; ZTA-DNA binding, fluorescence polarization; inhibition, % at 11 µM; actives 0.15% (n = 320,000); AID 2234; in the data active = inhibition above about 33%
PAFAH2 inh = PAFAH2 (human) inhibition; Q99487; recombinant PAFAH2, FP-rhodamine activity probe, fluorescence polarization; inhibition, % at 3.39 µM; actives 0.99% (n = 340,000);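 active = inhibition above the mean over all tested compounds plus 3 SD, cut at about 30% in these data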;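 note: inhibitors block probe labeling of enzyme so polarization drops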
pPAFAH inh = inhibitors of human plasma PAF acetylhydrolase (pPAFAH); actives 1.5% (n = 330,000); inhibition, % at 3.39 µM; recombinant pPAFAH, FP-rhodamine probe fluorescence polarization; Q13093;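 active = inhibition above the mean inhibition across the screen plus 3 SD, cut at about 25% in these data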;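 note: inhibitors block binding of the rhodamine activity-based probe so polarization drops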
Of the large screens only hits and unclear results are named; the others gave an inactive call. In the library only some 2.9% were active in any assay of this set; here they are far more common.

C/C(=N\NC(=O)c1ccccc1Cl)c1c(O)n(C2CCCCC2)c(=O)[nH]c1=O	none
CC(=O)NC(Cc1ccc(N(CCCl)CCCl)cc1)C(=O)NC(C(=O)O)C(C)C (configuration not stated)	PAFAH1B2 FP inh 25
CCCN1CCc2cccc3c2[C@H]1Cc1ccc(O)c(O)c1-3	pPAFAH inh 34
COc1ccc(-c2nc3ccccc3c(=O)n2-c2ccc(OC)cc2)cc1	none
O=C(Cn1ncc2c3ccccc3n(Cc3ccc(F)cc3)c2c1=O)N1CCC2(CC1)OCCO2	pPAFAH inh 32
Cn1cc(C(=O)OCC(=O)Nc2ccccc2)c2ccccc21	PAFAH2 inh 85, pPAFAH inh 29 (no result: EBNA-1 inhibitor)
O=C(Nc1ccc(Cl)cc1C(=O)c1ccccc1)c1ccccc1	pPAFAH inh 29
CC(=O)c1cccc(NC(=O)N2C[C@H]3C[C@@H](C2)c2cccc(=O)n2C3)c1	none
O=C(N/N=C/c1c(O)n(Cc2ccc(F)cc2)c(=O)[nH]c1=O)c1ccccc1	PAFAH1B2 FP inh 35
Cc1ccc(N2C(=O)/C(=C/c3ccc(CN(CCC#N)S(C)(=O)=O)o3)C(=O)NC2=S)cc1C	pPAFAH inh 32 (no result: PAFAH1B2 FP inh, PAFAH1B3 FP inh, PAFAH2 inh)
BrCC(Br)C1CCC(Br)C(Br)C1 (configuration not stated)	PAFAH1B2 FP inh 51 (no result: EBNA-1 inhibitor)
O=C1NC(=S)N(c2ccc(F)cc2)C(=O)/C1=C/c1ccco1	EBNA-1 inhibitor 78, pPAFAH inh 83 (no result: PAFAH1B2 FP inh, PAFAH1B3 FP inh, PAFAH2 inh)
CC(=O)C1(c2ccccc2)CCNCC1	none
CCCCCCCCc1ccc(O)cc1	none (no result: EBNA-1 inhibitor)
C=CCn1c(O)c(C=NCCN2CCOCC2)c(=O)[nH]c1=S	none
O=C1NC(=O)C(=Cc2ccc(-c3ccc(F)cc3O)o2)C(=O)N1	PAFAH1B2 FP inh 32
O=C1CCCN1CC#CCN1CCCC1	none
COc1ccc(N2C(=O)/C(=C/c3ccc(C)o3)C(=O)NC2=S)cc1	none (no result: EBNA-1 inhibitor, ZTA DNA inh, pPAFAH inh)
COc1ccc(OC)c(N2C(=O)/C(=C/c3ccco3)C(=O)NC2=S)c1	EBNA-1 inhibitor 103, ZTA DNA inh 75, pPAFAH inh 87 (no result: PAFAH1B2 FP inh, PAFAH1B3 FP inh, PAFAH2 inh)
CCS(=O)(=O)NCc1nnc2n1-c1ccc(Cl)cc1C(c1ccccc1)=NC2	none
Cc1ccc(N2C(=O)NC(=O)/C(=C\c3ccoc3)C2=O)cc1	none
Cc1cccc(N2C(=O)NC(=O)/C(=C\c3cccn3-c3ccc(Cl)cc3)C2=O)c1	PAFAH1B2 FP inh 74, PAFAH2 inh 54
Cc1cc(C)cc(N2C(=O)NC(=O)/C(=C/c3cccn3-c3ccc(Cl)cc3)C2=O)c1	PAFAH1B2 FP inh 48, PAFAH2 inh 42
CC(C)C(C)(NC(=O)c1cccn(Cc2ccc3c(c2)OC(F)(F)O3)c1=O)C(N)=O (configuration not stated)	none
Cc1ccc(CN2C(=O)CN=C(c3ccccc3)c3ccccc32)cc1	PAFAH1B2 FP inh 28
COC(=O)C(O)(c1ccc(NC(=S)NC(=O)c2ccccc2)cc1)C(F)(F)F (configuration not stated)	pPAFAH inh 34
O=C(O)C1(c2ccc(Cl)cc2)CCC1	PAFAH1B2 FP inh 46
Cc1cccc(N2C(=O)NC(=O)/C(=C\C=C\c3ccco3)C2=O)c1	none
CCn1nc(-c2ccccc2)nc2c(=O)n(C)c(=O)nc1-2	PAFAH1B2 FP inh 39, PAFAH1B3 FP inh 70, ZTA DNA inh 74, PAFAH2 inh 58
O=C(O)CC1OCC=C2CN3CCC45c6ccccc6NC4C1C2CC35 (configuration not stated)	none
N=Cc1c(O)n(-c2ccc(C34CC5CC(CC(C5)C3)C4)cc2)c(=O)[nH]c1=O	EBNA-1 inhibitor 29
C/C(=N\NC(=O)c1ccncc1)c1c(O)n(Cc2ccccc2)c(=O)[nH]c1=O	none
Cc1cccc(N2C(=O)NC(=O)/C(=C/c3ccc([N+](=O)[O-])o3)C2=O)c1	ZTA DNA inh 37, pPAFAH inh 26 (no result: PAFAH1B2 FP inh, PAFAH1B3 FP inh, PAFAH2 inh)
O=C(O)c1[nH]c(=O)[nH]c(=O)c1F	none
CN1C[C@H](CNC(=O)OCc2ccccc2)C[C@@H]2c3cccc4c3c(cn4C)C[C@H]21	pPAFAH inh 27
O=C1NC(=O)C(=Cc2ccc(-c3ccc(Cl)cc3)o2)C(=O)N1	none
C/C(=N\NC(=O)c1ccccc1O)c1c(O)n(Cc2ccccc2)c(=O)[nH]c1=O	PAFAH1B2 FP inh 28, pPAFAH inh 25
CCC1CN2CCc3cc(OC)c(OC)cc3C2CC1CC1NCCc2c1[nH]c1ccc(O)cc21 (configuration not stated)	none (no result: EBNA-1 inhibitor, ZTA DNA inh, pPAFAH inh)
COc1ccccc1C1C([N+](=O)[O-])=C(N)Oc2c1c(=O)oc1ccccc21 (configuration not stated)	none
COc1cc(/C=C/c2nc3ccccc3c(=O)n2-c2ccc(O)cc2)ccc1O	none
c1cncc(CNC2CCCCC2)c1	none
O=c1[nH]c(=O)n(-c2ccc(Br)cc2)c(O)c1C=NC(CO)(CO)CO	none (no result: PAFAH1B2 FP inh, PAFAH1B3 FP inh, PAFAH2 inh)
Cc1ccc2c(c1)=NC(=O)/C(=C/c1c(O)[nH]c(=O)[nH]c1=O)C=2	PAFAH1B2 FP inh 33
O=C1NC(=S)N(c2ccc(F)cc2)C(=O)/C1=C\c1ccoc1	PAFAH2 inh 50 (no result: EBNA-1 inhibitor, ZTA DNA inh, pPAFAH inh)
Cc1ccc(/C=C2\C(=O)NC(=S)N(c3cccc(F)c3)C2=O)o1	pPAFAH inh 29
CCOc1ccccc1-n1c(O)c(C=NCCCn2ccnc2)c(=O)[nH]c1=O	none
Cc1ccc(OCCn2cccc2/C=C2/C(=O)NC(=O)N(Cc3ccco3)C2=O)cc1	PAFAH1B2 FP inh 25
O=C(C[N+]12CCN(CC1)CC2)NCCc1ccc(Cl)cc1Cl	none
CCCCCCC(=O)N/N=C/c1c(O)n(CCCC)c(=S)[nH]c1=O	none
COC(=O)CCCNC(=O)CN1CC(c2ccccc2)CC1=O (configuration not stated)	none
CCCCC/C=C\C/C=C\C/C=C\C/C=C\CCCC(=O)Nc1ccc(O)cc1	pPAFAH inh 36 (no result: PAFAH1B2 FP inh, PAFAH1B3 FP inh, PAFAH2 inh)
CC(C)(C)n1c(O)c(C=Nc2ccc3c(c2)CCC3)c(=O)[nH]c1=O	none
C/C(=N\NC(=O)c1ccccc1O)c1c(O)n(C2CCCCC2)c(=O)[nH]c1=O	pPAFAH inh 26
O=C1CCCN1C(=O)c1cncc(Br)c1	PAFAH1B2 FP inh 26
COc1ccc2c(c1O)-c1c(OC)c(OC)cc3c1[C@H](C2)N(C)CC3	none
O=C(O)CCC(=O)NCCC1=c2ccccc2=N/C1=C\c1c(O)n(Cc2ccc(F)cc2)c(=S)[nH]c1=O	PAFAH1B2 FP inh 41, PAFAH2 inh 38
CN1/C(=C\C=C\C2=[N+](C)c3ccc4ccccc4c3C2(C)C)C(C)(C)c2ccccc21	EBNA-1 inhibitor 101, ZTA DNA inh active (no result: PAFAH1B2 FP inh, PAFAH1B3 FP inh, PAFAH2 inh)
O=C1NC(=O)N(c2ccccc2)C(=O)/C1=C/C=C/c1ccco1	none
COc1ccc(NC2Oc3cc4c(cc3C(c3cc(OC)c(OC)c(OC)c3)C2C)OCO4)cc1 (configuration not stated)	none (no result: EBNA-1 inhibitor, ZTA DNA inh, pPAFAH inh)
Cc1ccc(-c2cc(-c3ccc(C)cc3)[n+](-c3ccc(C(=O)O)cc3)c(-c3ccc(C)cc3)c2)cc1	none
CC(=NCCN(C)C)c1c(O)n(Cc2ccccc2)c(=O)[nH]c1=O	none
